Pf growth 96h: P. falciparum growth inhibition at 96 hour, primary screen for plastid delayed-death inhibitors. P. falciparum luciferase reporter growth, 96 h. Potency, µM (series often up to 28.7 µM), for inactives: top-dose activity change, negative = inhibition, hits mostly inhibitors. 320,000 tested, 6.9% active; active = well fitted inhibition curve with a large enough effect; inconclusive = small, poorly fitted or top-dose-only effect, or another doubt; inactive = no such curve, though single readings can be large or run the other way; also: potency is read from the fitted curve at half-maximal effect; % is scaled to controls: 0 for no effect and ±100 for the full control effect
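96 h incubation, 37 C, 5% CO2, of luciferase-reporter P. falciparum-infected RBCs (2% hematocrit, 0.05% parasitemia final) with test compounds; endpoint luminescence.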
Shiga inhibitor: Shiga toxin inhibition | Vero cells, Shiga toxin protein synthesis inhibition reporter | inhibition, % at 38.7 µM | 290,000 tested, 9.2% active | AID 2315; in the data active = inhibition mostly above about 28%, no sharp cut-off; inactive = mostly below about 43%; also: 0% is about no effect
CHX counter: counter-screen hit for Shiga toxin inhibitors, cycloheximide. cell reporter, cycloheximide protein synthesis inhibition counterscreen. max response, %. 300,000 tested, 12% active; in the data active = max response mostly above about 13%, no sharp cut-off; inactive = mostly below about 14%; also: read at 38.3 µM for the half of the compounds with a filed dose; 0% is about no effect
SARS PLpro yeast: SARS-CoV PLP inhibition in yeast. AID 485353. S. cerevisiae expressing SARS-CoV PLpro, growth rescue. 330,000 tested, 0.19% active. Potency, µM (top dose mostly 32.9 µM), for inactives: top-dose activity, positive = growth rescue, usual class: activators; also: potency is read from the fitted curve at half-maximal effect; 0% is about no effect; nearly all actives have a fitted effect of over 55% in size
Pf growth 48h: P. falciparum growth inhibition at 48 hours (one generation). P. falciparum luciferase growth in erythrocytes, 48 h. Potency, µM (doses to about 28.7 µM), for the others: top-dose activity change, negative = inhibition, actives largely listed as inhibitors. 310,000 tested, 5.9% active. AID 504832; active = well fitted inhibition curve with a large enough effect; inconclusive = small, poorly fitted or top-dose-only effect, or another doubt; inactive = no such curve, though single readings can be large or run the other way; also: potency is read from the fitted curve at half-maximal effect; % is scaled to controls: 0 for no effect and ±100 for the full control effect
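Cell-based growth assay: transgenic P. falciparum expressing firefly luciferase, cultured in red cells within RPMI 1640 containing 0.5% w/v Albumax, 24 mM bicarbonate and gentamycin. A drop in luciferase activity indicates inhibition.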
NS1 inh: influenza NS1 inhibition | Potency, µM (doses to about 46.1 µM), without a hit: at the top dose activity, positive = more growth | 270,000 tested, 0.4% active | AID 2326; also: potency is read from the fitted curve at half-maximal effect; actives are rising curves; nearly all actives have a fitted effect of over 50% in size
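Growth recovery, yeast-based: influenza A NS1 expressed in S. cerevisiae causes slow growth, and suppressors are detected by OD600. The parent strain without NS1 is used as positive control.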
* marks the source's active call; other numbers are inactive results; ? = inconclusive; / = no result shown; [ ] = remark or other dose. A selection: hits, their analogues and other compounds. The true share with any hit is near 21%. Unless noted, calls follow the shape of the full dose curve.

SMILES	Pf growth 96h	Shiga inhibitor	CHX counter	SARS PLpro yeast	Pf growth 48h	NS1 inh
O=[N+]([O-])c1ccc(S(=O)(=O)NNC(=S)NCCc2ccccc2)cc1	-25.9%	1.4	4.9	2.9%	6.2%	7.6%
Cc1cccc(C(=O)NNC(=O)C(=O)NC(C)(C)C)c1	?	20.5	6.4	1.1%	50.0%	-10.3%
CC(C)(C)C(=O)N1N=C(c2ccc(NS(C)(=O)=O)cc2)CC1c1cccs1 (stereo not given)	?	-2.7	3.1	-0.4%	?	/
COc1ccccc1NCCC(=O)OCC(=O)Nc1cc([N+](=O)[O-])ccc1F	/	/	/	-9.7%	/	/
O=c1[nH]c(CN2CC=C(c3ccccc3)CC2)nc2cc(C(F)(F)F)ccc12	?	-4.9	0.3	-10.8%	/	26.4%
COC(=O)c1ccc(N=NNc2ccccc2)cc1	?	131.3*	53.3*	-10.6%	109.4%	-1.0%
CSc1ccccc1NC(=O)COc1ccc(Cl)cc1	?	48.4*	32.4*	-18.4%	-9.6%	-22.5%
N#CCCN(C(=O)CCl)c1cccc(Cl)c1	5.22µM*	-21.4	-1.4	-0.1%	?	/
COc1ccc(C(CNC(=O)CCNC(=O)c2ccccc2OC)N2CCCC2)cc1 (stereo not given)	11.7µM*	/	/	1.1%	?	/
CC(=O)c1ccc(NC(=S)Nc2ccc(Br)c(Cl)c2)cc1	-0.9%	-3.9	-1.2	-2.0%	-0.7%	/
Cc1cccc(CSc2ccc3nnc(-c4ccccn4)n3n2)c1	?	3.4	11.4	5.6%	3.7µM*	/
CCC(CC)NC(=O)c1cc(S(=O)(=O)N2CCCCC2)ccc1N1CCOCC1	?	/	/	-0.4%	-27.8%	/
O=C1CSC(c2cn(-c3ccccc3)nc2-c2cc3ccccc3o2)N1Cc1ccccc1 (stereo not given)	4.15µM*	-11.0	15.6	8.1%	/	8.1%
CCN(c1ccccc1)S(=O)(=O)c1ccc(OC)c(NC(=O)COc2ccc(C(C)=O)cc2)c1	-16.1%	/	/	-5.0%	20.5%	/
COc1ccc(Cl)cc1Nc1nc(-c2sc(NC(=O)C(C)(C)C)nc2C)cs1	1.65µM*	13.2	11.9	0.4%	10.4µM*	11.8%
O=C1C[C@@H]2c3c(cccc3CN1Cc1ccc(F)cc1)C[C@@H](O)[C@H]2O	0.0%	/	/	-12.2%	24.9%	/
O=C(NCCCO)c1nc2ccccc2s1	3.0%	15.4	12.0	-2.4%	43.3%	7.2%
CCOC(=O)c1ccc(NC(=O)Cn2nnc3ccccc32)cc1	24.6%	91.8*	32.2*	-3.7%	100.4%	4.4%
O=C(c1cc(COc2ccc(F)cc2F)on1)N1CC[C@@H]2CCCC[C@H]2C1	?	-9.7	-1.5	2.3%	-1.1%	17.4%
CCCCCn1c(=O)[nH]c2cc(C(=O)NCCN(CC)CC)ccc2c1=O	?	19.7	-4.5	4.3%	-22.1%	-5.2%
Cc1ccc(Nc2nc(N)nc(CSc3nccn3C)n2)c(C)c1	/	42.1*	17.7*	6.5%	89.3%	-2.0%
Cc1ccc(-c2nn(-c3ccccc3)cc2C2SCC(=O)N2Cc2ccccc2)o1 (stereo not given)	-20.8%	10.3	-3.8	-14.7%	10.4µM*	-50.1%
COC(=O)C1=C(c2ccc(F)cc2OCc2ccccc2)C[C@@H]2CC[C@H]1N2C(=O)NCc1ccc(C(F)(F)F)cc1	/	/	/	0.4%	/	/
O=C(NC(=S)NCCc1ccccc1)c1ccccc1F	-10.2%	94.4*	41.1*	12.0%	48.3%	0.0%
CCOc1ccccc1OCCCC(=O)Nc1cccc(-n2cnnn2)c1C	-26.3%	/	/	4.1%	-16.1%	/
SMILES	Pf growth 96h	Shiga inhibitor	CHX counter	SARS PLpro yeast	Pf growth 48h	NS1 inh
COc1ccc(OCCCn2cc(/C=C3/C(=N)N4C=C(C)SC4=NC3=O)c3ccccc32)cc1	-6.9%	35.9*	35.0*	8.2%	38.0%	9.8%
O=C1OC(/C=C/c2ccc(Cl)cc2)=NC/1=C/c1ccco1	?	-29.3	24.1*	13.4%	10.9%	11.6%
CNc1ncc(C(=O)c2ccc(Cl)cc2)s1	183.2%	69.3*	34.7*	-5.5%	171.0%	-23.5%
O=P1(NCCCn2cc[n+](Cc3nc4ccccc4[nH]3)c2)C=C(c2ccccc2)OC(c2ccccc2)=C1	2.33µM*	-6.6	-1.9	-2.7%	11.7µM*	-4.4%
Cc1nnc(Sc2nc3ccccc3o2)c2ccccc12	/	106.7	25.8*	-11.3%	-25.5%	-44.7%
Fc1ccc(COc2ccccc2C(=S)N2CCCC2)cc1	-71.8%	34.4	2.1	12.6%	-27.6%	-8.7%
CCN1CCN(CCCNC(=O)c2ccc3c(c2)N(Cc2ccc(C)cc2)CCS3)CC1	?	-4.3	-5.6	10.1%	16.5µM*	-2.7%
CCCCC(=O)Nc1ccccc1N1CCOCC1	-2.7%	-3.6	5.9	-1.2%	2.4%	/
CCNc1nc(-c2cc(C)n(Cc3ccco3)c2C)cs1	?	103.9*	53.1*	0.2%	-53.7%	-0.2%
CCOc1ccc(C(=O)NCCN2CCOCC2)cc1	-10.5%	-0.9	4.2	-1.6%	24.9%	7.8%
O=[N+]([O-])c1cccc2c(N3CCCC3)ccnc12	86.4%	29.1	20.8*	-0.7%	?	2.1%
CC1(C)Cc2c(sc(NC(=O)C(=O)N3CCCCC3)c2C(=O)O)CO1	-3.6%	-5.4	-4.6	9.0%	1.2%	13.5%
Cc1cccc(OCC(=O)N(Cc2ccccc2)c2c(N)n(Cc3ccccc3)c(=O)[nH]c2=O)c1	?	/	/	-2.5%	?	/
COCCN(CC1CCCN(C2Cc3ccccc3C2)C1)C(=O)CSC (stereo not given)	?	6.4	2.5	-5.0%	?	-4.2%
CCOC(=O)c1cc(C(=O)NC(C)c2ccccc2)c(C)[nH]c1=O (stereo not given)	36.9%	-2.1	-3.5	-0.2%	-6.3%	4.4%
O=C1[C@H](CC[C@H](O)c2ccc(F)cc2)[C@@H](c2ccc(O)cc2)N1c1ccc(F)cc1	/	-9.9	-1.9	-3.4%	/	/
CC1CCN(C(=O)c2ccc(N3CC4CC(C3)c3cccc(=O)n3C4)c([N+](=O)[O-])c2)CC1 (stereo not given)	2.33µM*	-6.4	-0.9	9.6%	8.9%	-2.2%
COc1ccc(CCNC(=S)NC(=O)c2ccccc2)cc1C	-76.5%	16.8	8.4*	-1.2%	-8.5%	-2.4%
O=C(COc1ccccc1)Nc1ccccc1Oc1ccccc1	-28.8%	-2.9	-2.1	5.7%	-1.1%	-14.8%
COc1cc2cc(C(=O)N(C)C3CCS(=O)(=O)C3)[nH]c2cc1OC (stereo not given)	-19.2%	9.9	-5.4	3.5%	11.7%	10.3%
COc1cccc(C(=O)OCC(=O)c2ccc(Br)s2)c1	?	88.3*	52.9*	-4.6%	24.9%	-10.8%
C=Cn1cc[n+](CC(=O)c2cccs2)c1	6.57µM*	-5.7	-1.9	3.1%	?	-4.3%
